This is an account of results in PubChem BioAssay (NCI).

A short description of experiment [1]: NCI Yeast Anticancer Drug Screen. Data for the rad50 strain (AID 155).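 Further: 0% = growth of vehicle-only cultures of the same strain.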 To be noted: S. cerevisiae rad50 strain growth inhibition, stronger effect = higher value. Summed up: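 Compounds were tested on a yeast strain with an engineered DNA damage repair alteration; the reported value is growth inhibition normalised to vehicle treatment.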
Experiment [2] in a line: NCI Yeast Anticancer Drug Screen. Data for the mec2-1 strain (AID 157). Particulars: S. cerevisiae mec2-1 strain, stronger effect = higher value. The method in brief:
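Each compound was tested on mec2-1 yeast, a strain altered in DNA damage repair or cell cycle control. Growth inhibition is reported relative to vehicle.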

Experiment [3] in a line: NCI Yeast Anticancer Drug Screen. Data for the sgs1 mgt1 strain (AID 161).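 Further: 0% = growth of cultures given vehicle only.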 To be noted: S. cerevisiae sgs1 mgt1 strain, stronger effect = higher value. The method in brief:
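Mutant yeast exposed to compound; growth scored against vehicle-only wells.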

Experiment [4] is described as follows: NCI Yeast Anticancer Drug Screen. Data for the cln2 rad14 strain (AID 165).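 Further: 0% = growth equal to vehicle treated cultures.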 To be noted: S. cerevisiae cln2 rad14 strain, stronger effect = higher value. The method in brief:
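Test compounds were added to cln2 rad14 yeast cultures; inhibition of growth was then determined by comparison with vehicle treatment.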

A short description of experiment [5]: NCI Yeast Anticancer Drug Screen. Data for the bub3 strain (AID 167). To be noted: S. cerevisiae bub3 mutant strain, stronger effect = higher value. The method in brief: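 Growth of a checkpoint-deficient yeast mutant is measured after compound exposure. Values represent inhibition relative to vehicle.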
Experiment [6] can be described thus: NCI Yeast Anticancer Drug Screen. Data for the mlh1 rad18 strain (AID 175). To be noted: S. cerevisiae mlh1 rad18 strain growth inhibition, stronger effect = higher value. Summed up:
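Inhibition values reflect reduced growth of mutant yeast versus vehicle-treated controls following compound exposure; the mutations affect DNA damage repair.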

[7] abbreviates: at 5.0 µM (retest, dose inferred, filed as 0.5).
Where [8] appears, read: at 50.0 µM (retest, dose inferred, filed as 5.0).

Several values for one entry are separate records, joined by “and”; a condition that tells them apart may be missing. Identical values can stand only once. This is part of a sample that, as a whole, favours compounds with a hit. Of some 79,000 tested, about 15% had one in any assay. Where a structure was tested more than once in an assay, its records may differ in their call. Activity calls are given as the source filed them. No stated cut-off is given here; in the data, active means growth inhibition above about 70%; inactive means the rest.

`[Ni+2].[SH2+]C([SH2+])=Nc1ccccc1.[SH2+]C([SH2+])=Nc1ccccc1.c1ccc(C[P+](c2ccccc2)(c2ccccc2)c2ccccc2)cc1`: the growth inhibition is 14% (inactive) in experiment [1] (setting [7]); 91% (active) in experiment [1] (setting [8]); 97.9% (active) in experiment [1] (at 50.0 µM); 26% (inactive) in experiment [2] (setting [7]); 88% (active) in experiment [2] (setting [8]); 98% (active) in experiment [2] (at 50.0 µM). Further, the growth inhibition in experiment [3] (setting [7]) was 21% (inactive); in experiment [3] (setting [8]), 91% (active); in experiment [3] (at 50.0 µM), 97.8% (active); in experiment [4] (setting [7]) it was -6% (inactive); in experiment [4] (setting [8]), 87% (active); in experiment [4] (at 50.0 µM), 90.8% (active). The growth inhibition in experiment [5] (setting [7]) was 8% (inactive); in experiment [5] (setting [8]) it was 85% (active); in experiment [5] (at 50.0 µM) it was 95.3% (active); in experiment [6] (setting [7]), 40% (inactive); in experiment [6] (setting [8]), 98% (active); in experiment [6] (at 50.0 µM), 98.5% (active).
For `O=C(O)Cc1ccc2c(c1)OCO2.[Ag]`, the growth inhibition in experiment [1] (setting [7]) was 99% (active); in experiment [1] (setting [8]) it was 93% (active); in experiment [1] (at 50.0 µM), 96% (active); in experiment [2] (setting [7]), 99% (active); in experiment [2] (setting [8]), 95% (active); in experiment [2] (at 50.0 µM), 97% (active). In addition, the growth inhibition was 99% (active) in experiment [3] (setting [7]); 94% (active) in experiment [3] (setting [8]); 96.6% (active) in experiment [3] (at 50.0 µM); 99% (active) in experiment [4] (setting [7]); 94% (active) in experiment [4] (setting [8]); 90.2% (active) in experiment [4] (at 50.0 µM). Moreover, the growth inhibition in experiment [5] (setting [7]) is 99% (active); in experiment [5] (setting [8]), 93% (active); in experiment [5] (at 50.0 µM) it was 93.3% (active); in experiment [6] (setting [7]), 99% (active); in experiment [6] (setting [8]), 93% (active); in experiment [6] (at 50.0 µM), 94.4% (active).
Consider `CCC[CH2][Sn]([Cl])([CH2]Cl)[CH2]CCC`, for which the growth inhibition in experiment [1] (setting [7]) was 97% (active); in experiment [1] (setting [8]), 99% (active); in experiment [1] (at 50.0 µM) it was 99% (active); in experiment [2] (setting [7]), 99% (active); in experiment [2] (setting [8]), 100% (active); in experiment [2] (at 50.0 µM), 99.2% (active). Besides, the growth inhibition in experiment [3] (setting [7]) was 98% (active); in experiment [3] (setting [8]) it was 99% (active); in experiment [3] (at 50.0 µM), 99.4% (active); in experiment [4] (setting [7]), 98% (active); in experiment [4] (setting [8]), 98% (active); in experiment [4] (at 50.0 µM), 99.3% (active). Besides, the growth inhibition in experiment [5] (setting [7]) was 98% (active); in experiment [5] (setting [8]) it was 99% (active); in experiment [5] (at 50.0 µM), 99.3% (active); in experiment [6] (setting [7]) it was 99% (active); in experiment [6] (setting [8]), 99% (active); in experiment [6] (at 50.0 µM), 99.2% (active).
For `CC[N-]c1nnnn1CC.[Au+].c1ccc([PH+](c2ccccc2)c2ccccc2)cc1`, the growth inhibition in experiment [1] (setting [7]) was 99% (active); in experiment [1] (setting [8]), 98% (active); in experiment [1] (at 50.0 µM), 97.8% (active); in experiment [2] (setting [7]), 99% (active); in experiment [2] (setting [8]), 98% (active); in experiment [2] (at 50.0 µM), 98.4% (active). Besides, the growth inhibition was 99% (active) in experiment [3] (setting [7]); 98% (active) in experiment [3] (setting [8]); 97.7% (active) in experiment [3] (at 50.0 µM); 97% (active) in experiment [4] (setting [7]); 96% (active) in experiment [4] (setting [8]); 97.2% (active) in experiment [4] (at 50.0 µM). Further, the growth inhibition is 99% (active) in experiment [5] (setting [7]); 98% (active) in experiment [5] (setting [8]); 97.8% (active) in experiment [5] (at 50.0 µM); 99% (active) in experiment [6] (setting [7]); 97% (active) in experiment [6] (setting [8]); 97.2% (active) in experiment [6] (at 50.0 µM).
`S=P(Nc1ccccc1)(Nc1ccccc1)Oc1ccccc1`: the growth inhibition was 2% (inactive) in experiment [1] (setting [7]); 98% (active) in experiment [1] (setting [8]); 99% (active) in experiment [1] (at 50.0 µM); -4% (inactive) in experiment [2] (setting [7]); 98% (active) in experiment [2] (setting [8]); 99% (active) in experiment [2] (at 50.0 µM). Further, the growth inhibition in experiment [3] (setting [7]) is -4% (inactive); in experiment [3] (setting [8]), 98% (active); in experiment [3] (at 50.0 µM), 99.2% (active); in experiment [4] (setting [7]), -4% (inactive); in experiment [4] (setting [8]), 97% (active); in experiment [4] (at 50.0 µM), 98.7% (active). For the same compound, the growth inhibition in experiment [5] (setting [7]) was 9% (inactive); in experiment [5] (setting [8]) it was 97% (active); in experiment [5] (at 50.0 µM), 98.7% (active); in experiment [6] (setting [7]), 7% (inactive); in experiment [6] (setting [8]) it was 97% (active); in experiment [6] (at 50.0 µM), 97.5% (active).
Consider `Cc1ccc(C(=O)CCl)c(C)c1`, for which the growth inhibition was 11% (inactive) and 16% (inactive) in experiment [1] (setting [7]); 99% (active) and 94% (active) in experiment [1] (setting [8]); 96.4% (active) and 87.7% (active) in experiment [1] (at 50.0 µM); 23% (inactive) and 18% (inactive) in experiment [2] (setting [7]); 99% (active) and 92% (active) in experiment [2] (setting [8]); 98.2% (active) and 91.6% (active) in experiment [2] (at 50.0 µM). The growth inhibition in experiment [3] (setting [7]) is 25% (inactive) and 11% (inactive); in experiment [3] (setting [8]) it was 99% (active) and 55% (inactive); in experiment [3] (at 50.0 µM), 94.7% (active) and 96.1% (active); in experiment [4] (setting [7]) it was 15% (inactive) and 17% (inactive); in experiment [4] (setting [8]), 97% (active) and 83% (active); in experiment [4] (at 50.0 µM), 87.3% (active) and 71.6% (active). For the same compound, the growth inhibition is 8% (inactive) and 2% (inactive) in experiment [5] (setting [7]); 99% (active) and 97% (active) in experiment [5] (setting [8]); 91.8% (active) and 90.2% (active) in experiment [5] (at 50.0 µM); 28% (inactive) and 7% (inactive) in experiment [6] (setting [7]); 99% (active) in experiment [6] (setting [8]); 97.7% (active) and 97.1% (active) in experiment [6] (at 50.0 µM).
Consider `CCN(Cc1ccccc1)CC(O)c1ccc(Cl)c(Cl)c1` (centres undefined), for which the growth inhibition in experiment [1] (setting [7]) is -3% (inactive); in experiment [1] (setting [8]), 99% (active); in experiment [1] (at 50.0 µM), 9.25% (inactive); in experiment [2] (setting [7]) it was -1% (inactive); in experiment [2] (setting [8]), 99% (active); in experiment [2] (at 50.0 µM), -12.7% (inactive). Besides, the growth inhibition is -2% (inactive) in experiment [3] (setting [7]); 99% (active) in experiment [3] (setting [8]); 20.1% (inactive) in experiment [3] (at 50.0 µM); 2% (inactive) in experiment [4] (setting [7]); 99% (active) in experiment [4] (setting [8]); -23.4% (inactive) in experiment [4] (at 50.0 µM). Besides, the growth inhibition in experiment [5] (setting [7]) was 0% (inactive); in experiment [5] (setting [8]), 98% (active); in experiment [5] (at 50.0 µM) it was 70.3% (active); in experiment [6] (setting [7]), -1% (inactive); in experiment [6] (setting [8]), 99% (active); in experiment [6] (at 50.0 µM), 3.6% (inactive).
For the compound `COc1ccccc1[As]=O` (centres undefined), the growth inhibition is 1% (inactive) in experiment [1] (setting [7]); 99% (active) in experiment [1] (setting [8]); 99.3% (active) in experiment [1] (at 50.0 µM); -12% (inactive) in experiment [2] (setting [7]); 99% (active) in experiment [2] (setting [8]); 99.6% (active) in experiment [2] (at 50.0 µM). Also, the growth inhibition in experiment [3] (setting [7]) was 8% (inactive); in experiment [3] (setting [8]) it was 99% (active); in experiment [3] (at 50.0 µM), 99.5% (active); in experiment [4] (setting [7]), -14% (inactive); in experiment [4] (setting [8]), 99% (active); in experiment [4] (at 50.0 µM), 98.6% (active). In addition, the growth inhibition in experiment [5] (setting [7]) is 12% (inactive); in experiment [5] (setting [8]) it was 99% (active); in experiment [5] (at 50.0 µM), 99.2% (active); in experiment [6] (setting [7]), 25% (inactive); in experiment [6] (setting [8]) it was 99% (active); in experiment [6] (at 50.0 µM), 99.4% (active).
